Screens deposited in PubChem by Johns Hopkins Ion Channel Center.
A selection: hits, their analogues and other compounds. The true share with any hit is near 1.6%.
KCNQ2 block: inhibitors of rat KCNQ2 potassium channel. CHO-K1 KCNQ2, FluxOR thallium flux, 20 min; hits give low values. B-score at 10 µM. actives 1.1% (n = 310,000);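 active means fluorescence ratio B-score at most minus 3 library SDs, with starting brightness B-score within 2 library SDs, cut at about -5.5 in these data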
KCNQ2 pot: KCNQ2 (rat) channel potentiation. CHO-K1 KCNQ2, FluxOR thallium flux fluorescence; hits give high values. AID 2239. actives 0.54% (n = 310,000). B-score at 10 µM;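 active means fluorescence ratio B-score at least 3 SD of library B-scores, with initial fluorescence B-score within 3 of them, cut at about 5.3 in these data; same plate scores as AID 2156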;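 further: B-score of peak minus minimum over baseline fluorescence ratio after K+ and Tl+ stimulus; positive B-score means potentiation of KCNQ2 with more thallium influx and brighter signal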
Kir21 confirm: confirmation of mouse Kir2.1 potassium channel inhibitors; shares compounds with KCNQ2 pot; Kir2.1-expressing cells, FluxOR thallium flux fluorescence; hits give low values; Tl flux remaining, % of negative control (hits give low values), % at 10 µM; actives 41% (n = 2,300); AID 2032;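 active means Primary-screen hit whose thallium flux fell at least 3 control SD below untreated wells in both duplicates, with normal baseline fluorescence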;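 further: 0% = blank wells without stimulus and 100% = stimulated no-compound controls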
Target sequence (P35561 whole entry, looked up): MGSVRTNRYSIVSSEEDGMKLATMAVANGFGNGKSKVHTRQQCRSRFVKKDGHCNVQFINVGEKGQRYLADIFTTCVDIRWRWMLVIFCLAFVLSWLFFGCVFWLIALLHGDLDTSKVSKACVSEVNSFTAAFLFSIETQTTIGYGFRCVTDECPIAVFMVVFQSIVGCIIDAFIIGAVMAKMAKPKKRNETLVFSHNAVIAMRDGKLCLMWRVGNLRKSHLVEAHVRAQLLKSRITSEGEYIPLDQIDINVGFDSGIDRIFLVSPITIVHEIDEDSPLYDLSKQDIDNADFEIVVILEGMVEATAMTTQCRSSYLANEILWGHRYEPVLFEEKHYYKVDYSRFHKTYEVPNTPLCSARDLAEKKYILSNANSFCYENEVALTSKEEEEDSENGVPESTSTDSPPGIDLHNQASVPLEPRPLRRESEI
HEK293 Tl flux: alters thallium flux in parental HEK293 cells, Kir2.1 counter-screen. shares compounds with KCNQ2 pot. FluxOR thallium flux fluorescence; 0% = unstimulated blank wells. FluxOR signal as % of negative control (100 = no effect), % at 10 µM. actives 19% (n = 2,300);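 active means dye signal at least 3 control SD above or below untreated wells in both duplicates, raw fluorescence within 3, either direction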;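 further: percent is based on the flux ratio of peak minus minimum fluorescence over baseline F0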
CHO-K1 ctr: counter-screen for KCNQ2 potentiators: effect in parental CHO-K1 cells; activity increase over 3SD of controls, % at 10 µM; FluxOR thallium flux fluorescence; zero = vehicle mean+3SD, 100% = vehicle-minus-blank window; actives 43% (n = 1,200); shares compounds with KCNQ2 pot; AID 2282;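 active means signal rise of at least 3 SD above the untreated control mean, in both duplicate wells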;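 further: counter screen of KCNQ2 potentiator hits so any rise reflects channel-independent effects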
KCNQ1 pot spec: human KCNQ1 counter-target activity of KCNQ2 potentiators; activation over 3SD threshold, % at 10 µM; CHO KCNQ1 stable, FluxOR thallium flux fluorescence; beyond 3SD, as % of vehicle-control signal; actives 28% (n = 1,200); shares compounds with KCNQ2 pot; AID 2283;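 active means fluorescence ratio rise of at least 3 SD of vehicle wells above their mean, in both replicate wells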;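 further: 0% = vehicle mean plus 3 SD and 100% = vehicle minus unstimulated blank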
KCNQ2 pot confirm: rat KCNQ2 channel potentiator confirmation. shares compounds with KCNQ2 pot. CHO-KCNQ2 cells, FluxOR thallium flux fluorescence. potentiation, less the hit threshold, % at 10 µM. actives 68% (n = 1,200);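 active means fluorescence ratio rising 3 SD or more over the vehicle control mean in both replicates, plus primary screen hit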;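 further: peak minus minimum thallium fluorescence divided by baseline after K/Tl stimulus; 0% = vehicle mean plus 3 SD and 100% = vehicle minus unstimulated blank difference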
Kir2-1 sel: tests whether KCNQ2 potentiators also affect mouse Kir2.1. HEK293 Kir2.1, FluxOR thallium flux fluorescence. actives 2% (n = 1,200). shares compounds with KCNQ2 pot. activity over 3SD threshold, % at 10 µM. AID 2345;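 active means fluorescence ratio rise of at least 3 SD above the vehicle-control mean, seen in both replicates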;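 further: 0% = vehicle mean plus 3 SD and 100% = vehicle minus no-stimulus blank window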
KCNQ2 W236L pot: potentiates the retigabine-insensitive rat KCNQ2 W236L mutant channel | AID 2558 | shares compounds with KCNQ2 pot | actives 10% (n = 940) | CHO KCNQ2-W236L, automated patch clamp current | current increase over 3SD of negative controls (%), hits give high values, % at 25 µM;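 active means current increase at least 3 SD of the untreated controls above them in both duplicate recordings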
The depositor's hits bear a star.

For COc1ccc(/C=C2\SC(=S)NC2=O)cc1OS(=O)(=O)c1ccc(NC(C)=O)cc1 the results were KCNQ2 block inactive.
Screening Cc1ccc(OCC(O)CN2CCc3ccccc3C2)c(C)c1 (stereo not given) returned KCNQ2 block inactive, Kir21 confirm 28%* and HEK293 Tl flux inactive.
Screening O=C1COc2ccccc2N1Cc1ccc(Cl)cc1 returned KCNQ2 block inactive and KCNQ2 pot 1.2.
C/C(Cl)=C\Cn1c(N2CCCC2)nc2c1c(=O)n(C)c(=O)n2C was read as KCNQ2 block inactive.
Screening CCNc1nc(SC(C)C(=O)Nc2ccccc2)nc(N2CCOCC2)n1 (stereo not given) returned KCNQ2 block inactive and KCNQ2 pot 0.37.
For CC(C)(C)c1ccc(OCC(=O)Nc2ccncc2)c(Br)c1 the results were KCNQ2 block inactive, KCNQ2 pot 5.6*, Kir21 confirm inactive, HEK293 Tl flux inactive, CHO-K1 ctr -20, KCNQ1 pot spec -11, KCNQ2 pot confirm -2, Kir2-1 sel -28 and KCNQ2 W236L pot inactive.
`Cc1cc(NS(=O)(=O)c2ccccc2)c(C)c(Cl)c1O` gave KCNQ2 block inactive, Kir21 confirm 69%* and HEK293 Tl flux inactive.
CC(C)Cn1c(N)c(C(=O)COC(=O)[C@@H]2CCCN2C(=O)c2cccs2)c(=O)n(C)c1=O was read as KCNQ2 block inactive.
`c1ccc(CSc2nnc(-c3ccco3)n2Cc2ccco2)cc1` gave KCNQ2 block inactive.
C/C(=N\NC(=O)c1ccc(Cn2cc(Br)cn2)o1)c1ccc(NC(=O)c2ccoc2C)cc1 was read as KCNQ2 block inactive.
Screening Cc1ccc(NC(=O)C[n+]2ccccc2)cc1C returned KCNQ2 block inactive and KCNQ2 pot 0.86.
For Cc1cc(-c2nnc(SCC(=O)Nc3ccccc3C)n2N)n[nH]1 the results were KCNQ2 block inactive.
`Cc1ccc(-n2cccc2C(=S)N=P(N(C)C)(N(C)C)N(C)C)cc1` gave KCNQ2 block inactive, Kir21 confirm inactive and HEK293 Tl flux inactive.
For Fc1ccc(-n2cc(-c3ccccc3)c3c(=S)nc[nH]c32)cc1 the results were KCNQ2 block inactive, KCNQ2 pot 6.4*, Kir21 confirm inactive, HEK293 Tl flux 182%*, CHO-K1 ctr -18, KCNQ1 pot spec -17, KCNQ2 pot confirm 7.9*, Kir2-1 sel -24 and KCNQ2 W236L pot inactive.
O=C(NCCc1ccc(Cl)cc1)C1(c2ccccc2)CC1 was read as KCNQ2 block inactive, Kir21 confirm 34%* and HEK293 Tl flux inactive.
Screening COc1ccccc1NC(=O)COC(=O)/C=C/c1ccccc1[N+](=O)[O-] returned KCNQ2 block inactive and KCNQ2 pot 2.3.
Screening COCC(=O)N1CCC(Oc2ccc(C(=O)N3C[C@H]4CC[C@H]3C4)cc2)CC1 returned KCNQ2 block inactive.
`Cc1cccc(NC(=O)NNC(=O)COc2ccc3ccccc3c2)c1` gave KCNQ2 block inactive.
Screening COc1ccc(Cl)cc1S(=O)(=O)N(C)CC(=O)N1CCOCC1 returned KCNQ2 block inactive and KCNQ2 pot 0.41.
For O=C(COC(=O)c1ccccc1NCCO)NCCc1ccccc1 the results were KCNQ2 block inactive and KCNQ2 pot 1.1.
Screening CC1=CCC2C(=O)N(c3ccc(OC(=O)c4ccco4)cc3)C(=O)C2C1 (stereo not given) returned KCNQ2 block inactive, Kir21 confirm 64%* and HEK293 Tl flux 128%*.
Screening O=C(CSc1nc(-c2ccco2)cc(C(F)(F)F)n1)N1CCSCC1 returned KCNQ2 block inactive, KCNQ2 pot 12*, Kir21 confirm inactive, HEK293 Tl flux inactive, CHO-K1 ctr -3, KCNQ1 pot spec 68*, KCNQ2 pot confirm 34*, Kir2-1 sel -36 and KCNQ2 W236L pot inactive.
CCCCOc1ccc(OCCNC(=O)c2ccco2)cc1 was read as KCNQ2 block inactive.
For CC12CCC(=O)N1C(C(=O)NCc1ccc(Cl)cc1Cl)CS2 (stereo not given) the results were KCNQ2 block inactive.
For COCCCN1CC(=O)N2C(c3cccc(OC)c3OC)c3[nH]c4ccccc4c3C[C@H]2C1=O (stereo not given in full) the results were KCNQ2 block inactive and KCNQ2 pot 0.19.
For COC(=O)[C@]1(C)N[C@H](c2ccc(SC3CCCCC3)c(OC)c2)[C@@H]2C(=O)N(C)C(=O)[C@@H]21 the results were KCNQ2 block inactive.
For COc1cc(OC)c(N(C)S(=O)(=O)c2cccc(C(=O)Nc3nnc(C4CC4)s3)c2)cc1Cl the results were KCNQ2 block inactive.
For COc1cc(/C=N/NC(=O)Cc2ccccc2)ccc1Oc1ccc([N+](=O)[O-])cc1[N+](=O)[O-] the results were KCNQ2 block inactive and KCNQ2 pot 0.78.
For O=C1CC(N2CCN(Cc3ccc(Cl)cc3)CC2)C(=O)N1CCc1ccccc1 (stereo not given) the results were KCNQ2 block inactive, KCNQ2 pot 5.8*, Kir21 confirm inactive, HEK293 Tl flux inactive, CHO-K1 ctr -9, KCNQ1 pot spec -22, KCNQ2 pot confirm 22*, Kir2-1 sel -53 and KCNQ2 W236L pot inactive.
For CN(Cc1cccc(Cl)c1)C(=O)C1CSC2(C)CCC(=O)N12 (stereo not given) the results were KCNQ2 block inactive and KCNQ2 pot 0.52.
Screening Cc1ccc(C2C(C#N)=C(N)SC(N)=C2C#N)o1 returned KCNQ2 block inactive and KCNQ2 pot 0.54.
`COc1ccc(N2C(=O)C(CC(N)=O)N(NC(=O)CCc3ccccc3)C2=O)cc1` (stereo not given) gave KCNQ2 block inactive.
CN(C)CCCOc1ccc(C(C)(C)c2ccccc2)cc1 was read as KCNQ2 block inactive, Kir21 confirm 36%* and HEK293 Tl flux inactive.
`Cc1cccc(NCc2ccc(N(C)C)cc2)n1` gave KCNQ2 block inactive and KCNQ2 pot 0.02.
For OCCNCc1cc(Br)ccc1OCc1ccc(Cl)cc1 the results were KCNQ2 block inactive and KCNQ2 pot 0.2.
For Cc1ncc([N+](=O)[O-])n1S(=O)(=O)c1cc(Cl)ccc1Cl the results were KCNQ2 block inactive and KCNQ2 pot 0.85.
`Cc1cc(=O)[nH]c(SCC(=O)N2CCN(C(c3ccccc3)c3ccccc3)CC2)n1` gave KCNQ2 block inactive, KCNQ2 pot 10*, Kir21 confirm inactive, HEK293 Tl flux inactive, CHO-K1 ctr -2, KCNQ1 pot spec 9.2*, KCNQ2 pot confirm 5.0*, Kir2-1 sel -26 and KCNQ2 W236L pot inactive.
